Among all 48,000 compounds or so, about 120 (0.25%) were called active. Inconclusive results (about 4%) are left out. The call rests on the fitted dose curve; in most records, active means well fitted activation curve with a large enough effect; inconclusive means small, poorly fitted or top-dose-only effect, or another doubt; inactive means no such curve, though single readings can be large or run the other way. The full list was thinned out, with actives kept by preference.
Assay: Primary qHTS for Identification of Small Molecule Activators of Huntingtin-Antisense Promoter Activity; further: nearly all actives have a fitted effect of over 55% in size
Details: HEK293 HTT-AS promoter firefly luciferase reporter, 24 h; series mostly up to 57.5 µM; activity change, positive = activation: at the top concentration
Description: Assay Provider: Russell L. Margolis M.D.
Department Neurology, Johns Hopkins University School of Medicine, Baltimore, MD
Huntington's Disease (HD) is a neurodegenerative disorder caused by a CAG repeat expansion in exon 1 of huntingtin (HTT). While there are currently no disease-modifying treatments for HD, recent efforts have focused on development of nucleotide-based therapeutics to lower HTT expression. As an alternative to siRNA or oligonucleotide methods, we hypothesized that suppression of HTT expression might be accomplished by small molecules that either (1) directly decrease HTT expression by suppressing HTT promoter activity or (2) indirectly decrease HTT expression by increasing the promoter activity of HTT-AS, the gene antisense to HTT that appears to inhibit expression of HTT.
We developed and employed a high throughput screen for modifiers of HTT and HTT-AS promoter activity using luminescent reporter HEK293 cells; of the 52,041 compounds tested, we identified 898 replicable hits. We used a rigorous stepwise approach to assess compound toxicity and the capacity of the compounds to specifically lower huntingtin protein in 5 different cell lines, including HEK293 cells, HD lymphoblastoid cells, mouse primary neurons, HD iPSCs differentiated into cortical-like neurons, and HD hESCs. We found no compounds which were able to lower huntingtin without lowering cell viability in all assays, though the potential efficacy of a few compounds at non-toxic doses could not be excluded.
SEQUENCE No. (1, 2, 3, etc.); […] (e.g., Cells, Incubation, Reagent, etc.); VALUE and DESCRIPTION.
1; Reagent; 4 uL; 2,500 Hek293 luciferase reporter cells per wells
3; Compound; 23 nL; Control inhibitor / compound library
5; Reagent; 2.5 uL; Firefly Luc reagent; Dual-Glo Luciferase Reporter Assay System (Promega)
6; Time; 10 min; room temperature incubation
7; Detection; Luminescence; FLuc
NOTES (numbers refer to sequence above)
1; High-throughput screening, measuring luminescence from a Hek293 luciferase reporter, was performed in 1,536 well white-walled tissue-culture treated plates. 2,500 cells were plated in 4 µL of Opti-MEM per well using a Multidrop Combi Reagent Dispenser (ThermoFisher).
2; Assay plates were cultured for 24 hours.
3; Control inhibitor (PTC124; final concentration of 50 uM) and compound library (at final concentrations of 460 nM - 57.5 uM) were added to the assay plate using the Kalypsis Pintool Robotic System equipped with 1536 pinheads.
4; Cells were then incubated for 24 hours at 37 degrees C prior to luminescence measurements.
5; In all cases, luminescence was measured using the Dual-Glo Luciferase Reporter Assay System (Promega) following the manufacturer's instructions.
6; Room temperature incubation.
7; Luminescence signal was obtained using the PerkinElmer ViewLux plate reader. Results were normalized to vehicle control (0% activity) and zero RLU (-100% activity).
Potency means the concentration at half of the fitted maximal effect.

SMILES	activity change, positive = activation	Potency
Cc1ccc(C)c(N2C(=O)N(Cc3c(F)cccc3Cl)c3ccccc3S2(=O)=O)c1	-7.55% (inactive)	–
Cc1nn(C(=O)c2c(F)cccc2F)c(C)c1S(=O)(=O)N1CCOCC1	-7.32% (inactive)	–
CCOc1ccc(Nc2oc(/C=C/c3ccc(F)cc3)nc2C#N)cc1	4.81% (inactive)	–
COC(=O)c1cc(NC(=O)CCS(=O)(=O)c2cc(Br)cc3c2N(C(=O)C2CC2)CC3)cc(C(=O)OC)c1	-9.29% (inactive)	–
Cc1cc(C)cc(NC(=O)Cn2c(=O)c3ccccc3n3nncc23)c1	-1.71% (inactive)	–
CC(C)CNc1ccnc(NCc2csc(-c3ccccc3)n2)n1	-89.5% (inactive)	–
CC(=O)c1ccc(NC(=O)c2nc(-c3ccc(C)cc3)n3c2CCCCC3)cc1	-31.3% (inactive)	–
CCCN(CCC)S(=O)(=O)c1ccc(C(=O)Nc2sc3c(c2C(=O)OC)CCN(CC)C3)cc1	-29.2% (inactive)	–
COc1ccc(CCNC(=O)Cn2c(=O)cc(C(F)(F)F)c3c(C)nn(C)c32)c(OC)c1	-7.62% (inactive)	–
COc1cccc(NC(=O)N(Cc2cn(C)c3ccccc23)C2CCCCCC2)c1	-30.5% (inactive)	–
Cn1cc(S(=O)(=O)N2CCCCCC2)cc1C(=O)N1CCN(c2ccc(F)cc2)CC1	-20.1% (inactive)	–
Cc1ccccc1OCCSc1nc2ccc(NC(=O)c3ccco3)cc2s1	-25% (inactive)	–
Cc1nn(-c2ccc(F)cc2)c(-n2cccc2)c1C(=O)N1CCN(c2ccccc2)CC1	-22.6% (inactive)	–
Cc1ccc(C)c(N2CCN(CCCNC(=O)Nc3ccc(Cl)cc3)CC2)c1	-32.1% (inactive)	–
COc1cc2ccccc2cc1C(=O)Nc1cccc(-c2nc3ccccc3o2)c1	4.7% [at 11.5 µM, percent change from vehicle, -100% = no light] (inactive)	–
COc1ccc(NC(=O)CCc2nnc3n(CC(C)C)c(=O)c4ccccc4n23)cc1OC	-1.01% (inactive)	–
COc1ccc(Cl)cc1NC(=O)Cn1c(=O)c2ccccc2n2nncc12	-0.66% (inactive)	–
COc1ccc(CNC(=O)Cn2nnc(-c3ccccc3F)n2)cc1	-9.07% (inactive)	–
Cc1ccc(S(=O)(=O)N2CCCc3cc(NS(=O)(=O)c4cc(C)ccc4C)ccc32)cc1	-26.5% (inactive)	–
CCN(CC)c1ccc(NC(=O)CN2C(=O)c3cccnc3Oc3ccc(Cl)cc32)c(C)c1	-5.22% (inactive)	–
CSc1ccc(NC(=O)Cn2nnnc2-c2ccccc2F)cc1	2.75% (inactive)	–
Cc1cccc(C)c1-n1ncc(C(=O)NCCCN2CCCCC2)c1C1CCN(C(=O)OC(C)(C)C)CC1	-21% (inactive)	–
Cc1cccc(N2CCN(c3ccc(C(=O)O)cc3NC(=O)c3ccccc3F)CC2C)c1 (stereo unspecified)	-19.7% (inactive)	–

SMILES	activity change, positive = activation	Potency
O=C(NC1CC(=O)N(c2ccc(F)cc2)C1)c1cccs1 (stereo unspecified)	-7.05% (inactive)	–
CCOC(=O)c1cccc(NC(=O)c2cc(S(=O)(=O)N3CCCC(C)C3)cn2C)c1 (stereo unspecified)	-36.2% (inactive)	–
CCCN1CN=C(NS(=O)(=O)c2ccc(NC(C)=O)cc2)NC1	-0.211% (inactive)	–
CCn1cc(C(=O)N2CCN(c3cc(Cl)ccc3C)CC2)c(=O)c2cc(S(=O)(=O)N3CCCC3)ccc21	10.5% [at 11.5 µM, percent change from vehicle, -100% = no light] (inactive)	–
C=C1CCC2[C@](C)(CO)C(O)CC[C@]2(C)C1CC=C1C(=O)OCC1O (stereo partly specified)	-4.74% [at 116 µM, percent change from vehicle, -100% = no light] (inactive)	–
Cc1ccc(CNC(=O)Cn2c(=O)ccc3cc(S(=O)(=O)N4CCCC4)ccc32)cc1	-19.3% (inactive)	–
CCOc1ccccc1C(=O)NCc1ccc2c(c1)CCN2C(=O)c1ccc(F)cc1	-1.69% (inactive)	–
COc1ccc(-n2c(=O)c3ccccc3n(Cc3ccccc3Cl)c2=O)cc1	-22.4% (inactive)	–
CCN(CC)CCNc1ncnc2c1cnn2-c1cc(Cl)ccc1C	-12% (inactive)	–
Cc1ccc(-c2nnc(SCc3ccccc3C)o2)cc1	–	14.1 µM (active)
Cc1ccccc1CNC(=O)CSc1nnc(C)c2c(C)n(-c3ccccc3)nc12	-26.1% (inactive)	–
COc1ccc(-c2cn3nc(N4CCC(C(=O)Nc5cccc(C)c5C)CC4)sc3n2)cc1	-3.6% (inactive)	–
CC1CCN(c2nc3ccc(C(=O)N4CCN(c5ccccc5)CC4)cc3s2)CC1	-77.4% (inactive)	–
Cn1c(=O)c(=O)n(C)c2cc(NC(=O)c3ccccc3Br)ccc21	-0.646% (inactive)	–
COC(=O)c1cccc(Cn2nnc3sc4c(c3c2=O)CCC(C(C)(C)C)C4)c1 (stereo unspecified)	-49.6% (inactive)	–
O=C(c1ccc(Br)cc1)N(Cc1cccs1)c1ccc(F)cc1	-26.9% (inactive)	–
CC(Nc1ccc(-c2nc(-c3ccco3)no2)cc1[N+](=O)[O-])c1ccccc1 (stereo unspecified)	18% (inactive)	–
COc1ccc(CN2C(=O)C(NC(=O)c3cccc(C)c3)(C(F)(F)F)N=C2c2ccccc2)cc1 (stereo unspecified)	-24% (inactive)	–
Cc1cccn2c(=O)c3cc(C(=O)NC(C)c4ccccc4)c(=N)n(CCCO)c3nc12 (stereo unspecified)	13.5% (inactive)	–
COc1ccc(CNC(=O)Cn2nnc(-c3ccc(S(C)(=O)=O)cc3)n2)cc1	-10.6% (inactive)	–
O=C(c1ccc(C(F)(F)F)cc1)N1CCC(c2nc(-c3ccc(S(=O)(=O)N4CCCC4)cc3)no2)CC1	-29.4% (inactive)	–
Cc1ccc(Cl)cc1N(C)C(=O)C1CCCN(c2ncnc3onc(-c4ccc(F)cc4)c23)C1 (stereo unspecified)	-34% (inactive)	–
COc1ccc(Cn2ccn(CC(=O)Nc3cc(C)ccc3C)c(=O)c2=O)cc1	-13.3% (inactive)	–

SMILES	activity change, positive = activation	Potency
O=C(NC1CCCCC1)c1ccc(Cn2c(SCc3ccccc3)nc3cccnc32)cc1	-5.82% (inactive)	–
Cn1c(=O)cc(OCC(=O)N2CCN(c3ccccc3)CC2)c2ccccc21	-3.9% (inactive)	–
Cc1cccc(NC(=O)CSc2nc3c(oc4ccccc43)c(=O)n2-c2ccc(F)cc2)c1	-21.1% (inactive)	–
CCCCC12CN3CC(C)(CN(C1)C3c1ccc(O)c(OC)c1)C2=O (stereo unspecified)	0.462% (inactive)	–
O=C(C1CC1)N1CCc2cc(Br)cc(S(=O)(=O)N3CCN(c4ccccc4F)CC3)c21	-14.5% (inactive)	–
CC(C)CCNC(=O)CSc1nc2ccccc2nc1Cc1ccc(Cl)cc1	-6.39% (inactive)	–
CN(Cc1ccccc1)C(=O)CCS(=O)(=O)c1cc(Br)cc2c1N(C(=O)C1CC1)CC2	-15% (inactive)	–
CCCC(=O)Nc1ccc(NC(=O)c2sc3ccccc3c2Cl)cc1	-35.3% (inactive)	–
CCCc1nn2c(=O)cc(COC(=O)c3ccc(NC(=O)COc4ccc(F)cc4)cc3)nc2s1	-14.4% (inactive)	–
CCOC(=O)c1ccccc1NC(=O)c1nn(-c2ccc(OC)c(Cl)c2)c(=O)c2c1c1ccccc1n2C	-3.59% (inactive)	–
CCn1c(=O)c(=O)n(CC)c2cc(N3CCCCC3)c(NC(=O)c3ccc(Cl)cc3)cc21	-4.94% (inactive)	–
CC(C)c1ccc(C2CC(=O)N3CN(C4CCCCC4)CSC3=C2C#N)cc1 (stereo unspecified)	-23% (inactive)	–
O=C(CSc1nccn1-c1ccc(F)cc1)Nc1cccc2ccccc12	-9.33% (inactive)	–
COc1ccc(Cl)cc1NC(=O)CSc1nc2ccccc2c2nc(-c3ccccc3)nn12	-1.33% (inactive)	–
Cc1ccc(NS(=O)(=O)c2ccc3c(c2)CC(=O)N3)cc1Cl	-22.4% (inactive)	–
COc1ccc(C(=O)Nc2ccc(-n3nncc3-c3ccccc3)cc2)cc1OC	-6.93% (inactive)	–
COc1ccc(CCNC(=O)c2ccc(-n3c(C)cc4c3CCCC4)cc2)cc1OC	9.05% (inactive)	–
CO[C@@H]1[C@@H](O)[C@H](O)[C@@H](n2c3c(Cl)cccc3c3c4c(c5c6cccc(Cl)c6[nH]c5c32)C(=O)NC4=O)O[C@@H]1CO	-36% (inactive)	–
C=Cc1c(C)c2cc3nc(cc4[nH]c(cc5nc(cc1[nH]2)C(C)=C5CCC(=O)O)c(CCC(=O)OC)c4C)[C@@]1(C)C3=CC=C(C(=O)OC)[C@H]1C(=O)OC	-35.4% (inactive)	–
CC(=O)c1ccc(S(=O)(=O)N2CCC(Oc3ccc(-n4cnnn4)cc3)CC2)cc1	-15.4% (inactive)	–
CCOC(=O)C1CCCN(S(=O)(=O)c2cc(-c3cc(C)no3)ccc2OC)C1 (stereo unspecified)	-4.74% (inactive)	–
Cc1ccc(C)c(Cn2c(C(=O)O)c(CNCc3cccs3)c3ccccc32)c1	-29.9% (inactive)	–
Cc1cc(Cl)ccc1OCC(=O)N(Cc1ccc(N(C)C)cc1)C1CCS(=O)(=O)C1 (stereo unspecified)	-14.8% (inactive)	–

SMILES	activity change, positive = activation	Potency
Cc1ccc2onc(CC(=O)N3CCN(c4ccc(Cl)cc4)CC3)c2c1	-13.9% (inactive)	–
CCOC(=O)c1c(C)[nH]c(C)c1S(=O)(=O)N1CCCC(C(=O)NCc2ccccc2Cl)C1 (stereo unspecified)	-16.6% (inactive)	–
CCOc1ccc(NC(=O)c2c(NC(=O)Cc3ccccc3)sc3c2CCC(C)C3)cc1 (stereo unspecified)	-28.3% (inactive)	–
CCC(=O)N1CCc2cc(S(=O)(=O)NC(C(=O)NCCc3ccc(C)cc3)C(C)C)ccc21 (stereo unspecified)	-1.83% (inactive)	–
COc1cc(NC(=O)CN2CCN(S(=O)(=O)c3ccc(Br)cc3)CC2)cc(OC)c1	0% (inactive)	–
COc1ccc(-c2nc(CN3CCC(C(=O)NCc4ccccc4)CC3)c(C)o2)cc1OC	-3.36% (inactive)	–
O=c1c(=O)n(Cc2c(F)cccc2Cl)ccn1Cc1ccccc1	-4.92% (inactive)	–
COc1ccc(-n2c(=O)c3sc4ccccc4c3n(CC(=O)Nc3cccc(C)c3)c2=O)cc1	2.07% (inactive)	–
Cc1ccc(S(=O)(=O)N(Cc2nc(-c3ccc(Cl)cc3)no2)C2CCCCC2)cc1	-26.2% (inactive)	–
COc1ccccc1NC(=O)C1=C(C)Nc2nc(SCC(=O)c3ccc(C)cc3)nn2C1c1ccccc1C (stereo unspecified)	2.53% (inactive)	–
COc1cc(-c2nnn(CC(=O)NCc3ccccc3)n2)cc(OC)c1OC	-17.2% (inactive)	–
CC(=O)N1CCCc2cc(S(=O)(=O)N3CCC(C(=O)NCc4ccc(F)cc4)CC3)ccc21	-27% (inactive)	–
Cc1ccc(CN2C(=O)SC(Nc3ccccc3)C2=O)cc1 (stereo unspecified)	-13.4% (inactive)	–
COC(=O)c1cc(Cl)c(NC(C)=O)cc1OC	3.75% (inactive)	–
O=C(CSc1nc2c(c(=O)[nH]1)CN(Cc1ccc3c(c1)OCO3)CC2)Nc1cc(F)ccc1F	-5.4% (inactive)	–
COc1ccc(CCNC(=O)c2ccc(CSCc3ccc(C)cc3)o2)cc1OC	-31.8% (inactive)	–
COc1cc(-c2cc3n(C)c(C)c(CCC(=O)Nc4ccc(F)cc4)c(=O)n3n2)cc(OC)c1OC	-7.63% (inactive)	–
CSc1ccc(C2C(C(=O)Nc3ccccc3)=C(C)Nc3nc4ccccc4n32)cc1 (stereo unspecified)	-8.48% (inactive)	–
CCOc1ccc(NC(=O)CC2C(=O)N(c3cccc(OC)c3)C(=O)N2C2CCCCC2)cc1 (stereo unspecified)	-6.38% (inactive)	–
CCOc1ccc(CNC(=O)c2ccc3c(c2)nnn3C2CCCC2)cc1	4.86% (inactive)	–
CC1CCCCN1S(=O)(=O)c1ccc(F)c(C(=O)Nc2ccccc2C(F)(F)F)c1 (stereo unspecified)	2.75% (inactive)	–
COc1ccc(CCC(=O)NCCc2csc(-c3ccc(Cl)cc3)n2)cc1	-23.5% (inactive)	–

From PubChem BioAssay AID1508624 (National Center for Advancing Translational Sciences (NCATS), 2021)
